PubChem BioAssay (Tox21)
Several values for one entry are separate records, joined by “and”; a condition that tells them apart may be missing. Identical values can stand only once. Inconclusive results are not listed. Entries that show only a call come without a potency. Some structures have more than one record in an assay (separate samples or runs), and their calls can disagree. Activity calls are given as the source filed them. Calls follow the shape of the dose curve; as a rule, active = well fitted cell-killing curve with a large enough effect in the repeat runs; inconclusive = weak or mixed curves; inactive = flat fitted curve, though single readings scatter.

Assay: qHTS assay to identify small molecule antagonists of the estrogen related receptor (ERR) signaling pathway from Tox21 library - cell viability counter screen (AID 1224834); also: nearly all actives have a fitted effect of over 30% in size
Settings: ERR reporter cells viability, CellTiter-Fluor, 17.5 h; series mostly up to 92.4 µM
Source text: National Center for Advancing Translational Sciences [NCATS]
NIH Chemical Genomics Center [NCGC]
U.S. Environmental Protection Agency [EPA]
National Institutes of Environmental Health Sciences [NIEHS]
National Toxicology Program [NTP]
U.S. Food and Drug Administration [FDA]
Estrogen related receptors (ERRs), the first orphan nuclear receptors discovered, play an important role in the control of cellular energy metabolism. ERRs are required for high-energy production in response to the environmental challenges. ERR-alpha was also identified as an adverse marker for breast cancer progression; ERR-alpha-positive tumors have a poor prognosis. To screen and to identify environmental compounds that perturb the ERR signaling pathways could provide valuable information for potential therapeutic or preventive measures in the treatment of metabolic disease. To differentiate true ERR antagonists or agonist from cytotoxic substances, the assay is multiplexed with cell viability assay.
Tox21 Assay Protocol Summary:
The ERR cells were dispensed at 2,000 cells/5 ul/well in 1536-well white plates using a Multidrop dispenser. After the assay plates were incubated at a 37 C/5% CO2 incubator for 6 hours, 23 nL of compounds dissolved in DMSO, positive and negative controls or DMSO only was transferred to the assay plate by a pin tool. The plates were incubated at 37 C for 17.5 hours. 1 ul/well of CellTiter-Fluor reagent was added into the assay plates using a Flying Reagent Dispenser. After 30-minute incubation at 37 C/5% CO2, the fluorescence intensity in the plates was measured using a ViewLux plate reader.
Potency is read from the fitted curve at half-maximal effect.

Row | SMILES | Potency
1 | Oc1ccccc1 | inactive
2 | C[C@](N)(Cc1ccc(O)c(O)c1)C(=O)O | inactive
3 | Cc1cc(=O)oc2cc(O)ccc12 | inactive
4 | Nc1c2c(nc3ccccc13)CCCC2 | inactive
5 | CCCCCCCC(=O)OCC(COC(=O)CCCCCCC)OC(=O)CCCCCCC | inactive
6 | C=CCc1ccc(O)c(OC)c1 | inactive
7 | COc1ccc2cc(S(=O)(=O)N[C@H](CC(=O)N[C@H](Cc3ccc(CN4[C@H](C)CCC[C@@H]4C)cc3)C(=O)N(C)C(C)C)c3ccc4c(c3)OCO4)ccc2c1 | 51.6 µM (active)
8 | Cc1cn([C@H]2C=C[C@@H](CO)O2)c(=O)[nH]c1=O | inactive
9 | CC(C)NCC(O)c1ccc(O)c(O)c1 (stereo not given) | inactive
10 | CN1CCc2cccc3c2[C@H]1Cc1ccc(O)c(O)c1-3 | 27.6 µM (active) and 22.8 µM (active) and 26.6 µM (active)
11 | CN1CCC[C@H]1c1cccnc1 | inactive
12 | NC(CO)(CO)CO | inactive
13 | Cc1cc(C)nc(NS(=O)(=O)c2ccc(N)cc2)n1 | inactive
14 | CC(=O)CCC(=O)O | inactive
15 | CC(=O)CC(c1ccccc1)c1c(O)c2ccccc2oc1=O (stereo not given) | inactive
16 | CCCCC1(COC(=O)CCC(=O)O)C(=O)N(c2ccccc2)N(c2ccccc2)C1=O | inactive
17 | CN1[C@@H]2CC(OC(=O)[C@H](CO)c3ccccc3)C[C@H]1[C@@H]1O[C@@H]12 (stereo not given in full) | inactive
18 | F[B-](F)(F)F | inactive
19 | NS(=O)(=O)O | inactive
20 | CC(O)(P(=O)(O)O)P(=O)(O)O | inactive

Row | SMILES | Potency
21 | Nc1c(N=Nc2ccc(-c3ccc(N=Nc4cc(S(=O)(=O)O)c5ccccc5c4N)cc3)cc2)cc(S(=O)(=O)O)c2ccccc12 | 21.7 µM (active)
22 | O=C1NC(=O)C(c2ccccc2)(c2ccccc2)N1 | inactive
23 | NC1CCCCC1 | inactive
24 | CC1(C)S[C@@H]2[C@H](NC(=O)[C@H](N)c3ccccc3)C(=O)N2[C@H]1C(=O)O | inactive
25 | Nc1ccc(O)c([N+](=O)[O-])c1 | 21.7 µM (active)
26 | COc1ccc2c(c1)c(CC(=O)O)c(C)n2C(=O)c1ccc(Cl)cc1 | inactive
27 | CCOc1ccc(NC(C)=O)cc1 | inactive
28 | Nc1ccc(S(N)(=O)=O)cc1 | inactive
29 | NC(=O)n1c(O)c(C(=O)c2cccs2)c2cc(Cl)ccc21 | 23.7 µM (active)
30 | CN(C)C(=O)Nc1ccc(Cl)c(Cl)c1 | inactive
31 | CN(C)C(=S)SC(=S)N(C)C | 1.98 µM (active) and 1.54 µM (active) and 1.68 µM (active)
32 | CC(C)c1c(C(=O)Nc2ccccc2)c(-c2ccccc2)c(-c2ccc(F)cc2)n1CC[C@@H](O)C[C@@H](O)CC(=O)O | inactive
33 | O=CC(=O)c1ccccc1 | inactive
34 | NC(=O)c1cccnc1 | inactive
35 | O=C1c2c(O)cccc2Cc2cccc(O)c21 | inactive
36 | C/C=C/C=C/C(=O)O | inactive
37 | CN[C@H]1CC[C@@H](c2ccc(Cl)c(Cl)c2)c2ccccc21 | 29.8 µM (active)
38 | O=c1[nH]cc(F)c(=O)[nH]1 | 31.8 µM (active) and inactive
39 | CC12CCC(CC1)C(C)(C)O2 | inactive
40 | CS(=O)(=O)OCCCCOS(C)(=O)=O | inactive
